The list is not random: actives were taken first. Their share in the collection is about 1.8%.
Imprint erasure: genomic imprint erasure induction; mouse ES Peg3-LacZ reporter, beta-gal luminescence, 40 h; Potency, µM (highest dose often 60.7 µM), without a hit: at the top dose activity change, positive = activation, usual class: activators; 110,000 tested, 0.02% active; AID 1948
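Imprint erasure is scored as LacZ activity from the silenced maternal Peg3 allele in feeder-free female ES cells cultured 40 h with LIF. Luminescence is normalized to in-plate negative controls and fitted to the Hill equation.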
IkB sig inh: suppresses IkB signaling in ABC-DLBCL reporter cells; ABC-DLBCL IkBa-CBG/CBR dual luciferase ratio, 4 h; response scale: scaled: untreated 0%, proteasome inhibitor 100%; 110,000 tested, 0.04% active; Potency, µM (series often up to 57.1 µM), for inactives: top-dose IkBa stabilization activation; active = well fitted curve in the direction sought with a large enough effect in the signal ratio, not every such curve was filed as active; inconclusive = small, poorly fitted or top-dose-only effect, or a change in a side signal; the % refers to the signal ratio;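 note: the direction sought is a rising ratio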
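Curves were fitted separately to fusion (green), unfused (red) and ratio luminescence, then classed by r2, magnitude and activity. Cells: OCI-Ly3, 4 h compound plus doxycycline at 37C; 10 uM MG-132 defined full response.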
p53ts 32C kill: kills p53ts cells at the permissive temperature; H1299-p53A138V at 32C, ATP luminescence viability, 24 h; Potency, µM (titrated, usually from 46.1 µM), inactives show top-dose activity change, negative = cytotoxicity, most hits filed as cytotoxic; 130,000 tested, 0.93% active;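 note: 0% = DMSO and -100% = full killing by reference compound; nearly all actives have a fitted effect of over 55% in size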
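H1299-p53 A138V cells (temperature-sensitive p53) exposed 24 h to up to 46 uM compound at 32C, where p53 is wild-type in conformation. Viability read as ATP luminescence and normalised to DMSO and 100 uM tamoxifen. AC50 fitted with the Hill equation.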
p53ts 39C tox: cytotoxicity in p53ts cells at nonpermissive temperature; H1299-p53A138V viability at 39C, ATP luminescence, 24 h; Potency, µM (series often up to 46.1 µM), inactives show top-dose activity change, negative = cell killing, hits mostly cytotoxic; 130,000 tested, 1.5% active; note: % is set by controls: 0 for no effect and ±100 for the full control effect; nearly all actives have a fitted effect of over 55% in size
The depositor's hits bear a star; ? = inconclusive; . = not tested or not shown; [ ] = dose if it differs, or a comment. Unless noted, calls come from the whole dose curve; as a rule, active = well fitted curve in the direction sought with a large enough effect; inconclusive = small, poorly fitted or top-dose-only effect, or another doubt; inactive = no such curve, though single readings can be large; an effect the other way counts as inactive or inconclusive. Potency is the fitted concentration of half-maximal effect.

SMILES	Imprint erasure	IkB sig inh	p53ts 32C kill	p53ts 39C tox
CCN(CC)S(=O)(=O)c1ccc(NC(=O)NCc2noc3ccc(C)cc23)cc1	-12.0%[10.9 µM]	0.5%	21.7%	-1.3%
Nc1ncnc2c1ncn2[C@@H]1O[C@H](CO)[C@H](O)[C@H]1O	1.3%	.	.	.
CCCCCn1c(=N)n(CC(O)COc2cccc(C)c2)c2ccccc21 (stereo not drawn)	-16.4%[10.9 µM]	?	?	10µM*
O=C(CCS(=O)(=O)c1nc(-c2ccc3c(c2)OCO3)cc(C(F)(F)F)n1)Nc1ccccc1C(F)(F)F	3.6%[10.9 µM]	-3.4%	?	7.94µM*
Cc1ccc(Cl)cc1-n1ncc2c(N3CCN(Cc4ccccc4)CC3)ncnc21	-14.8%[10.9 µM]	?	15.8µM*	20µM*
CN(C)c1ncc2nc(-c3cccs3)c(=O)n(C[C@H]3CCCO3)c2n1	-2.7%	1.9%[11.4 µM]	12.3%	-2.8%
CN(C)c1ccc(-c2nc(NCc3cccnc3)c3ccccc3n2)cc1	-47.2%	-1.8%[11.4 µM]	5.01µM*	3.98µM*
CCCN1C(=O)C(O)(CC(=O)c2ccc(C(C)C)cc2)c2ccccc21 (stereo not drawn)	-1.1%[10.9 µM]	?	2.1%	?
C#CCn1c(=NC(=O)c2ccc3c(c2)OCCO3)sc2cc(OC)c(OC)cc21	2.3%[10.9 µM]	?	-3.8%	-9.2%
CCCCC/C=C\C[C@H](O)/C=C\c1cccc(C[C@H](O)CCCCO)n1	.	3.9%	-10.6%	2.5%
COc1ccccc1Nc1c2c(nc3ccc(NC(=O)/C=C/c4cccc(OC)c4OC)cc13)CCCC2	-32.7%[10.9 µM]	?	-5.7%	-25.2%
Cc1nn2c(=O)cc(COC(=O)c3cccc(NC(=O)c4ccc(C(C)(C)C)cc4)c3)nc2s1	-12.3%[10.9 µM]	?	2.51µM*	2.51µM*
C=C1CC[C@@H](O)C/C1=C/C=C1\CCC[C@]2(C)[C@@H]1CC[C@H]2[C@@H](C)/C=C\[C@@H](C)C(C)C	.	2.3%[11.4 µM]	.	.
O=C1c2[nH]nc(-c3ccccc3O)c2C(c2ccc(Cl)cc2)N1CCc1ccccc1 (stereo not drawn)	9.3%[10.9 µM]	?	20µM*	?
COc1ccc(OC)c2sc(N3CCN(C(=O)C(C)(C)C)CC3)nc12	-7.6%[10.9 µM]	-2.5%	15.8µM*	7.94µM*
Cn1c(=O)n(C)c2cc(NS(=O)(=O)c3ccc4c(c3)CCCC4)ccc21	-15.5%	7.94µM*	-1.5%	-8.6%
CCn1cc2nc(SCc3cc(C)ccc3C)n(Cc3ccc(C)cc3)c(=O)c2n1	-8.8%[10.9 µM]	1.4%	-23.9%	-27.0%
Cc1cnc(CNc2nc(-c3ccc(N(C)C)cc3)nc3ccccc23)cn1	.	0.3%[11.4 µM]	10µM*	10µM*
CCNC(=O)C1CCN(Cc2cc3ccccc3n2Cc2ccc(C)cc2)CC1	-13.4%[10.9 µM]	?	9.7%	-17.2%
CCCCc1ccc(-c2ccc(Br)cc2)nc1	.	.	4.4%	37.1%
COc1cccc(-c2cc(C(=O)N3CCN(c4ccc(F)cc4)CC3)no2)c1	-18.2%[10.9 µM]	7.4%	-3.1%	7.7%
N#C/C(=C\c1ccc(-c2cccc(Cl)c2)o1)C(=O)Nc1cccc(C(F)(F)F)c1	-19.8%[10.9 µM]	1.9%	-0.8%	12.6µM*
CCC1CCCCN1S(=O)(=O)c1ccc(C(=O)Nc2nnc(-c3cccs3)o2)cc1 (stereo not drawn)	-26.4%	3.4%	1.9%	15.8µM*
Cc1ccc(N2C(=O)c3ccccc3C2O)nc1 (stereo not drawn)	-92.9%	?	3.98µM*	5.01µM*
Cc1ccc(C)c(-c2nc3ccc(N)cc3[nH]2)c1	-62.0%	?	-11.6%	-20.8%
COc1cccc(CNC(=O)c2cccc(N3CCCS3(=O)=O)c2)c1	-13.0%[10.9 µM]	-0.2%	-1.2%	-15.3%
CC1CCN(c2ccc(-c3cccc(NS(=O)(=O)c4ccc(Cl)s4)c3)nn2)CC1	-8.4%[10.9 µM]	?	6.31µM*	3.98µM*
CNc1nnc(-c2ccc(N(C)C)cc2)s1	.	.	6.31µM*	7.94µM*
COc1cccc(N2CCN(C(=O)CCCn3c(=O)[nH]c4ccc(Br)cc4c3=O)CC2)c1	-14.1%[10.9 µM]	?	12.6µM*	-17.0%
O=C(N/N=C/c1ccc(O)cc1O)c1cc(-c2ccccc2)n[nH]1	.	.	-15.9%	10µM*
